Assay results as given in PubChem BioAssay (NCATS).
Results filed as inconclusive are left out. Active and inactive are the calls of the source. Calls follow the shape of the dose curve; as a rule, active = well fitted inhibition curve with a large enough effect; inconclusive = small, poorly fitted or top-dose-only effect; inactive = flat fitted curve, though single readings scatter. Numbered stars: 1 amine (or outer) side, 2 acyl side, 3 side chain; on linkers, the order of the positions; unused ones are H or OH. Bridge positions count the residues as written; N and C are the ends. Square brackets hold non-standard residues; d marks the D form. Peptide text beside a SMILES is read from it. * marks the point of attachment. ξ: configuration not given here. ΔAla(Z-3-ureido) = NC(=O)N/C=C(\N)C(=O)O; ξDab(CH2SO3H) = NC(CCNCS(=O)(=O)O)C(=O)O; X2 = NC1=NC(O)CC(C(N[*:1])C(=O)[*:2])N1; X1 = NC1=NCCC(C(N[*:1])C(=O)[*:2])N1; Heptanoyl(6-Me) = CC(C)CCCCC(=O)*; ξβ3hOrn = NCCCC(N)CC(=O)*; Dab = NCC[CH](N)C(=O)O; Dap = NC[CH](N)C(=O)O

Assays:
Test in all cases: qHTS profiling for inhibitors of Plasmodium falciparum proliferation (AID 504749); also: nearly all actives have a fitted effect of over 60% in size
Conditions in all cases: P. falciparum in erythrocytes, SYBR Green DNA, 72 h; series mostly up to 28.7 µM
[1] = system: 7G8
Outline: (§1)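 SYBR Green fluorescence (ex 485 nm, em 535 nm) reports parasite DNA after 72 h compound exposure of infected red cells at 0.3% parasitemia, 2.5% hematocrit; signal normalized to 0.29 uM artemisinin and vehicle wells.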

[2] = system: AA1029
Outline: as §1

[3] = system: CP192
Outline: as §1

[4] = system: CP194
Outline: as §1

[5] = system: CP203
Outline: as §1

[6] = system: CP217
Outline: as §1

[7] = system: CP237
Outline: as §1

[8] = system: CP266
Outline: as §1

[9] = system: CP268
Outline: as §1

[10] = system: CP269
Outline: as §1

[11] = system: CP291
Outline: as §1

[12] = system: CP315
Outline: as §1

[13] = system: DIV30
Outline: as §1

[14] = system: HB3
Outline: as §1

[15] = system: JCK
Outline: as §1

[16] = system: P94_40
Outline: as §1

[17] = system: PC15
Outline: as §1

[18] = system: PC26
Outline: as §1

[19] = system: TAB109
Outline: as §1

[20] = system: CP329
Outline: as §1

Measured: Potency
Potency is read from the fitted curve at half-maximal effect.

Cn1cc(O)nc1NC(=O)Nc1cccc(Cl)c1
not listed: [20]
inactive: all other assays above

NCCCC(N)CC(=O)NCC1NC(=O)C(CO)NC(=O)C(N)CNC(=O)C(C2CCN=C(N)N2)NC(=O)/C(=C/NC(N)=O)NC1=O (stereo not drawn) (H-[Dap]S[Dap](ξβ3hOrn)[ΔAla(Z-3-ureido)][X1]; lactam 1-C; configuration not given here)
inactive: all assays above

O=C(OCC1OC(OC(=O)c2cc(O)c(O)c(OC(=O)c3cc(O)c(O)c(O)c3)c2)[C@@H](OC(=O)c2cc(O)c(O)c(OC(=O)c3cc(O)c(O)c(O)c3)c2)C(OC(=O)c2cc(O)c(O)c(OC(=O)c3cc(O)c(O)c(O)c3)c2)C1OC(=O)c1cc(O)c(O)c(OC(=O)c2cc(O)c(O)c(O)c2)c1)c1cc(O)c(O)c(OC(=O)c2cc(O)c(O)c(O)c2)c1 (stereo not given in full)
active: [1] 2 µM | [2] 2.51 µM | [3] 7.57 µM | [4] 3.79 µM | [5] 4.26 µM | [6] 3.55 µM | [7] 2.51 µM | [8] 3.79 µM | [9] 3.38 µM | [10] 1.9 µM | [12] 5.36 µM | [20] 4.26 µM | [13] 5.36 µM | [14] 2 µM | [15] 10 µM | [16] 2.82 µM | [17] 7.94 µM | [18] 7.57 µM | [19] 2.82 µM

CC(C)CC(NC(=O)C(COC(C)(C)C)NC(=O)C(Cc1ccc(O)cc1)NC(=O)C(CO)NC(=O)C(Cc1c[nH]c2ccccc12)NC(=O)C(Cc1cnc[nH]1)NC(=O)C1CCC(=O)N1)C(=O)NC(CCCN=C(N)N)C(=O)N1CCCC1C(=O)NNC(N)=O (stereo not given)
inactive: all assays above

NCCCC(N)CC(=O)NC1CNC(=O)C(C2CC(O)N=C(N)N2)NC(=O)/C(=C/NC(N)=O)NC(=O)C(CO)NC(=O)C(CO)NC1=O (stereo not drawn) (ξβ3hOrn-[Dap]SS[ΔAla(Z-3-ureido)][X2]; lactam 1-C; configuration not given here)
inactive: all assays above

CCC1NC(=O)C(NC(=O)c2ncccc2O)C(C)OC(=O)C(c2ccccc2)NC(=O)C2CC(=O)CCN2C(=O)C(Cc2ccccc2)N(C)C(=O)C2CCCN2C1=O (stereo not given)
active: [1] 8.91 µM
not listed: [14] | [16]
inactive: all other assays above

CCC(Oc1ccccc1)C(=O)NC1C(=O)N2C1SC(C)(C)C2C(=O)O (stereo not given)
not listed: [3]
inactive: all other assays above

CCC(C)C1NC(=O)C(CCNCS(=O)(=O)O)NC(=O)C(NC(=O)C(CCNCS(=O)(=O)O)NC(=O)C(NC(=O)C(CCNCS(=O)(=O)O)NC(=O)CCCCC(C)C)C(C)O)CCNC(=O)C(C(C)O)NC(=O)C(CCNCS(=O)(=O)O)NC(=O)C(CCNCS(=O)(=O)O)NC(=O)C(C(C)CC)NC1=O (stereo not given) ({Heptanoyl(6-Me)}-[ξDab(CH2SO3H)]T[ξDab(CH2SO3H)][Dab][ξDab(CH2SO3H)]II[ξDab(CH2SO3H)][ξDab(CH2SO3H)]T; lactam 4-C; configuration not given here)
inactive: all assays above

CC(C)C(NC(=O)C(CC(=O)O)NC(=O)C(CCCCN)NC(=O)C(N)CCCN=C(N)N)C(=O)NC(Cc1ccc(O)cc1)C(=O)O (stereo not given) (H-RKDVY-OH; configuration not given here)
inactive: all assays above
